Laboratory results published in the supplement of paper PMC11732987, “Enantioselective OTUD7B fragment discovery through chemoproteomics screening and high-throughput optimisation” (Communications Chemistry, 2025).

Columns and labels:
Experiment in all cases: log2 ratio of Biotin-Ahx-Ub-VS probe labelling (fragment/DMSO); higher = less target engagement (more negative = stronger competition), active = hit call of the paper (q ≤ 0.05, log2 ratio ≤ -1)
Conditions in all cases: compound concentration: 200 uM; treatment time: 3 h
USP42 = biological target: T1, USP42 (UniProt Q9H9J4)
T1 sequence (whole entry): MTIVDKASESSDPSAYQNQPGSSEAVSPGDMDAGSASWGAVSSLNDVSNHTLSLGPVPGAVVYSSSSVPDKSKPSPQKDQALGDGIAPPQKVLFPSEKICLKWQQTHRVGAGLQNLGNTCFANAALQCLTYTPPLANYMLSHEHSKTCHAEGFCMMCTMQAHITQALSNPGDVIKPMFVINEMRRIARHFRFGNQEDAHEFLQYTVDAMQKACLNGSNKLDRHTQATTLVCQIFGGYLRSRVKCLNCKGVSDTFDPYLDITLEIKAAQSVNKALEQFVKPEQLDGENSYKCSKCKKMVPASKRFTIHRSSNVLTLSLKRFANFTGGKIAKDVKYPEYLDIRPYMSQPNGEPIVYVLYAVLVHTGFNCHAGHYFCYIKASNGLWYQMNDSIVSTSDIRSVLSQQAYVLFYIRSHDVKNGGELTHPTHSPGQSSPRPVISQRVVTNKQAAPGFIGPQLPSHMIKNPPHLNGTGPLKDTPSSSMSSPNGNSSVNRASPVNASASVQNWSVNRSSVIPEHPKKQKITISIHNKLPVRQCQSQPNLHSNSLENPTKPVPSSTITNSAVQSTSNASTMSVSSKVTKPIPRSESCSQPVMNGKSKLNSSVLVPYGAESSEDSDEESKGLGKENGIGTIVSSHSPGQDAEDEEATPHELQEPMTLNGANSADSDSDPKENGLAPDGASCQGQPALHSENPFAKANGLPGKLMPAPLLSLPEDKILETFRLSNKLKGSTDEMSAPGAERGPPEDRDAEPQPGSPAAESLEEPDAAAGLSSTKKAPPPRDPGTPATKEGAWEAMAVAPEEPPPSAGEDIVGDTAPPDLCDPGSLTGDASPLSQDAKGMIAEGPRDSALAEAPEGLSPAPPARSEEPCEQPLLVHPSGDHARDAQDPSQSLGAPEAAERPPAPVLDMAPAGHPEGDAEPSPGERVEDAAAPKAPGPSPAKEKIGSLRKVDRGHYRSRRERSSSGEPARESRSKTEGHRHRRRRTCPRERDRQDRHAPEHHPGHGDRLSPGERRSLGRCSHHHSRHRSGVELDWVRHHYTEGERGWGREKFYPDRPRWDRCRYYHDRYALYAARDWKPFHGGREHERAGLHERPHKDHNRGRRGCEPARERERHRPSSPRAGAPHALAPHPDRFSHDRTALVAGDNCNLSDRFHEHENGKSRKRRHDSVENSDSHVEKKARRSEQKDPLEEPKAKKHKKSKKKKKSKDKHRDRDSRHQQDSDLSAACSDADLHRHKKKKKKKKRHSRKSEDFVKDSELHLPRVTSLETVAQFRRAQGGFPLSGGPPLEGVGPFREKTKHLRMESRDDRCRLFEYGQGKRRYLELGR
Summary of the method: (§1)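 Triplicate samples of HEK293T lysate, 495 µg each, received fragment at 200 µM or vehicle for 3 h, followed by Biotin-Ahx-Ub-VS (0.5 µM final) for 1 h. After NeutrAvidin enrichment of labelled DUBs and LysC/trypsin digestion, peptides were run by diaPASEF LC-MS/MS. The values are average log2 fragment/vehicle ratios from global-median-normalised Spectronaut label-free quantities, tested by unpaired t-test on proteins having ≥2 unique peptides.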

USP46 = USP46 (UniProt P62068)
Chain of USP46 (P62068 whole entry): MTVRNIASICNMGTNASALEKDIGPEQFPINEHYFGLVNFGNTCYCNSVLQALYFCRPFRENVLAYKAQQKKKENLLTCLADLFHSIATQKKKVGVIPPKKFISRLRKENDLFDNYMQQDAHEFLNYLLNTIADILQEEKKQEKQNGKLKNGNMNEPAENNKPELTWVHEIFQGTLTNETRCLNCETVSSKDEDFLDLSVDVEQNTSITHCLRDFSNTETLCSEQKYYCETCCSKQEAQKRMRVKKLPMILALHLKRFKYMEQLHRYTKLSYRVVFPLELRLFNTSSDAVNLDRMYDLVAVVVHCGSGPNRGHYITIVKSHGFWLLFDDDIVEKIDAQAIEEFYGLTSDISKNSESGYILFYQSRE
Summary of the method: as §1

USP47 = biological target: T2, USP47 (UniProt Q96K76)
T2 sequence (whole entry): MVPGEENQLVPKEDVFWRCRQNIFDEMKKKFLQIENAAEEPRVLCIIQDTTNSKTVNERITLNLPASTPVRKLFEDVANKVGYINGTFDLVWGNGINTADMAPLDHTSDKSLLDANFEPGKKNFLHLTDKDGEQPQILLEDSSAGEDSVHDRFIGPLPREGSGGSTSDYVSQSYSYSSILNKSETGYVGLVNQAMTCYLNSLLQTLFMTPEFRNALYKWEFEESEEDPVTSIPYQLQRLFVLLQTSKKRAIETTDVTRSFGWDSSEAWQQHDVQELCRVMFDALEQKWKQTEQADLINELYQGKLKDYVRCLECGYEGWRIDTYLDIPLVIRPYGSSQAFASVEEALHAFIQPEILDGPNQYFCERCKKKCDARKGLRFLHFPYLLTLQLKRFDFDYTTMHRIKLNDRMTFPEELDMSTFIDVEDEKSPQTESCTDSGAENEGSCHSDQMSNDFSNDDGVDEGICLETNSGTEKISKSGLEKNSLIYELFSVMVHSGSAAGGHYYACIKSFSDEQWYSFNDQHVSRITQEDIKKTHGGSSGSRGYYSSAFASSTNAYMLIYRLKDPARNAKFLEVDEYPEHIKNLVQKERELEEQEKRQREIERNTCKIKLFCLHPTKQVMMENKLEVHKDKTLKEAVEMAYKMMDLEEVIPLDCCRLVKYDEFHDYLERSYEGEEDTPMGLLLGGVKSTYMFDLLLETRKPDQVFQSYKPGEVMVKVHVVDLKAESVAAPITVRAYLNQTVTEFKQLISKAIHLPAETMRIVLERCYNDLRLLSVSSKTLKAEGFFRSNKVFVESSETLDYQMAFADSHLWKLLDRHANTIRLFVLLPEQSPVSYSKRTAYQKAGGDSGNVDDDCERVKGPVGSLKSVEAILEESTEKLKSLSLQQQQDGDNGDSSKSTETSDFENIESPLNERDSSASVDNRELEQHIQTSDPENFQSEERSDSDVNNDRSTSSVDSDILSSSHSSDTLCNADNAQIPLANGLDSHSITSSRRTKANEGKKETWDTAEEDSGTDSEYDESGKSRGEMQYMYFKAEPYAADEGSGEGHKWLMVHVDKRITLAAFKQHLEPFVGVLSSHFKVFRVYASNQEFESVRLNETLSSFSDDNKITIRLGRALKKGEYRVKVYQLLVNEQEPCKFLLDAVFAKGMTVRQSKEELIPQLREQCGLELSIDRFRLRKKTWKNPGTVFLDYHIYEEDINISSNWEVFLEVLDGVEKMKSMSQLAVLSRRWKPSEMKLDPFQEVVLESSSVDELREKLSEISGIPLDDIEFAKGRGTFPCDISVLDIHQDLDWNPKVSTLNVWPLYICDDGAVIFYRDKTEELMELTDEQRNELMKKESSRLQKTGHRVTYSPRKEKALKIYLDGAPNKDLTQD
Summary of the method: as §1

USP48 = biological target: T3, USP48 (UniProt Q86UV5)
T3 sequence (whole entry): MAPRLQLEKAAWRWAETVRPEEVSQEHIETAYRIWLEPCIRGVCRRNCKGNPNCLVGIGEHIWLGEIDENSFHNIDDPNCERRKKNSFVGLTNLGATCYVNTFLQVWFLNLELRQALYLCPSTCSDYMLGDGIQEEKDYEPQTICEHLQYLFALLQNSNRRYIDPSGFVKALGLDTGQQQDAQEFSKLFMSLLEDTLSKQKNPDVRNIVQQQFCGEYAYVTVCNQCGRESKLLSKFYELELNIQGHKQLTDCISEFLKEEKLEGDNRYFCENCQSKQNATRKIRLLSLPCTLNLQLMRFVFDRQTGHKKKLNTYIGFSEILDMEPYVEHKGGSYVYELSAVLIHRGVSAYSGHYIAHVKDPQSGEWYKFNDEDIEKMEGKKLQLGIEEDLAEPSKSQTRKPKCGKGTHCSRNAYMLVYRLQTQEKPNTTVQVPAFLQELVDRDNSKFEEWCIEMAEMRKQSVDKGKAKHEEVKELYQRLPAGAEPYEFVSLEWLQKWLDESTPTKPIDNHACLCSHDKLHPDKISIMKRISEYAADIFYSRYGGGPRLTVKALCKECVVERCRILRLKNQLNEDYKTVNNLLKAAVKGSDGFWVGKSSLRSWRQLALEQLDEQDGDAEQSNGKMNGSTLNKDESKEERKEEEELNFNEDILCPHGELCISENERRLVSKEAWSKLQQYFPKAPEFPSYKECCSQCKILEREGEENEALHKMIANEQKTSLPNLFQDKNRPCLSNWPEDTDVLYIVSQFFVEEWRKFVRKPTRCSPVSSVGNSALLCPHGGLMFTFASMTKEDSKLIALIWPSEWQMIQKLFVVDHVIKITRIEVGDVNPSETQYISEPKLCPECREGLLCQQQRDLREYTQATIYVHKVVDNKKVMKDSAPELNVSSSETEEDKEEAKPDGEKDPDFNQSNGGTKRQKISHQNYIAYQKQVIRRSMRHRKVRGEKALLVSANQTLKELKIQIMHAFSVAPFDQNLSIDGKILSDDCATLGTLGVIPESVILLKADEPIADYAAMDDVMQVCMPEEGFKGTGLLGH
Summary of the method: as §1

USP5 = biological target: T4, USP5 (UniProt P45974)
T4 sequence (whole entry): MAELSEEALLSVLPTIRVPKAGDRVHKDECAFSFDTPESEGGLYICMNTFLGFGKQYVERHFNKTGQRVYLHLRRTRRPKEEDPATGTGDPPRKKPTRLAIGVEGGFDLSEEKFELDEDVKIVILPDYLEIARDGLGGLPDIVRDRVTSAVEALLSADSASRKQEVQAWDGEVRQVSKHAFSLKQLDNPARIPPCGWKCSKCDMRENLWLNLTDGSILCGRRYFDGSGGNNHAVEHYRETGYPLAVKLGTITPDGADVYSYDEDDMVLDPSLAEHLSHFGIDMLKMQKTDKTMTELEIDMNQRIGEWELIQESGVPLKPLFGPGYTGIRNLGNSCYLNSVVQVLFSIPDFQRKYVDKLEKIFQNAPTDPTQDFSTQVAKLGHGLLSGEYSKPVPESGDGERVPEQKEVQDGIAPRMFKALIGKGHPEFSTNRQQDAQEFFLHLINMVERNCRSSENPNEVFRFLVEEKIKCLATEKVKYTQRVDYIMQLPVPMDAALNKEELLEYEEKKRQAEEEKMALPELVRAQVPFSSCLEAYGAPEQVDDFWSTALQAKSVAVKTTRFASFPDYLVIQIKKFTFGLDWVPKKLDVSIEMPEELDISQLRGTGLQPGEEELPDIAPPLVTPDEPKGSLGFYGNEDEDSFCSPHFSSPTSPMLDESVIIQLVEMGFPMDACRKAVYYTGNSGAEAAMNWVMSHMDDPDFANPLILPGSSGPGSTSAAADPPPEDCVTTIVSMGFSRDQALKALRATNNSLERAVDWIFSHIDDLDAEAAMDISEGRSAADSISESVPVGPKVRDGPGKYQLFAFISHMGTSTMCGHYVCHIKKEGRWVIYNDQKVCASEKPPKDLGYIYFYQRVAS
Summary of the method: as §1

USP54 = USP54 (UniProt Q70EL1)
Chain of USP54 (Q70EL1 whole entry): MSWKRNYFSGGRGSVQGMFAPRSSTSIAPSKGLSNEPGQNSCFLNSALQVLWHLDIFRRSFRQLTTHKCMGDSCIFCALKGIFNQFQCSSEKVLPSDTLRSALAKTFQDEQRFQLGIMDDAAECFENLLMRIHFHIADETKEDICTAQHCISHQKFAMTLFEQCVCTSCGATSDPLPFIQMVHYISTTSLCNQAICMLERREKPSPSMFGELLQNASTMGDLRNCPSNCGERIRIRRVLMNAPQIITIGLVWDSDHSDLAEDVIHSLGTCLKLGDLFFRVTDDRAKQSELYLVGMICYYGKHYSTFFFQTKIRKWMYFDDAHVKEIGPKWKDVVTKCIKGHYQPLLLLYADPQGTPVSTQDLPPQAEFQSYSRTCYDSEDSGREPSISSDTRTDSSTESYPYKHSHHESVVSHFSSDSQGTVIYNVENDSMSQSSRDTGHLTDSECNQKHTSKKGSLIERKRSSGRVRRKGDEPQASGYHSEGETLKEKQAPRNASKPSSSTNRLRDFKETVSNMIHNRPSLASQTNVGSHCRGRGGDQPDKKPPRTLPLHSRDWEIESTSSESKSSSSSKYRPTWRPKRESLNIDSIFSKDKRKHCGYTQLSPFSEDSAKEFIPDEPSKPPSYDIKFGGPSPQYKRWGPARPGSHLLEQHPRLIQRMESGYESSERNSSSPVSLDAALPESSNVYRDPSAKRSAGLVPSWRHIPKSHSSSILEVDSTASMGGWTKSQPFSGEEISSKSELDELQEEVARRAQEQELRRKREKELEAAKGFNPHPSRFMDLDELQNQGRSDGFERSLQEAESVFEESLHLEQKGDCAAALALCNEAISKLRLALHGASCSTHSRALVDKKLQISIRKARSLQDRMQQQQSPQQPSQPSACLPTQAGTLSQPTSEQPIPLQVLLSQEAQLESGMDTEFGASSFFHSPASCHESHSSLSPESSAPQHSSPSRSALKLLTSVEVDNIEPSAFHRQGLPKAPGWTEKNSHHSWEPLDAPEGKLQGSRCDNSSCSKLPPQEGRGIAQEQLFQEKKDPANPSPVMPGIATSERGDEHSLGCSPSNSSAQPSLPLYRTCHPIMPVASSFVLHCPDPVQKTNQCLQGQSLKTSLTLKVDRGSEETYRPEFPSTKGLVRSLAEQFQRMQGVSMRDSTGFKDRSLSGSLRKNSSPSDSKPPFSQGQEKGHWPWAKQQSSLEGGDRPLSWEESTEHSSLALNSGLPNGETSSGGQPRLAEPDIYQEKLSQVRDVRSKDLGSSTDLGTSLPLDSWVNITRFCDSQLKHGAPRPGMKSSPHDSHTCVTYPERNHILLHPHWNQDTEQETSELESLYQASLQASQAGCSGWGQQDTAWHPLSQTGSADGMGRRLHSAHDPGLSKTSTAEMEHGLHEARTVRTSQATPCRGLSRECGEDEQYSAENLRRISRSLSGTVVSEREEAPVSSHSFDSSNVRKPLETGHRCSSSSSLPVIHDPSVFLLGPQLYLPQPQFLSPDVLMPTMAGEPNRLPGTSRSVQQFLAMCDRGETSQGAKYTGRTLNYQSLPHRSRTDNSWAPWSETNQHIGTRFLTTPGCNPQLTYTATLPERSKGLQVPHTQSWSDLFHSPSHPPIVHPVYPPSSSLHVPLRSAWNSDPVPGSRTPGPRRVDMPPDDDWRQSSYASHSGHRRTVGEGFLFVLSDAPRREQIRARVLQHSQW
Summary of the method: as §1

USP7 = USP7 (UniProt Q93009)
Chain of USP7 (Q93009 whole entry, looked up): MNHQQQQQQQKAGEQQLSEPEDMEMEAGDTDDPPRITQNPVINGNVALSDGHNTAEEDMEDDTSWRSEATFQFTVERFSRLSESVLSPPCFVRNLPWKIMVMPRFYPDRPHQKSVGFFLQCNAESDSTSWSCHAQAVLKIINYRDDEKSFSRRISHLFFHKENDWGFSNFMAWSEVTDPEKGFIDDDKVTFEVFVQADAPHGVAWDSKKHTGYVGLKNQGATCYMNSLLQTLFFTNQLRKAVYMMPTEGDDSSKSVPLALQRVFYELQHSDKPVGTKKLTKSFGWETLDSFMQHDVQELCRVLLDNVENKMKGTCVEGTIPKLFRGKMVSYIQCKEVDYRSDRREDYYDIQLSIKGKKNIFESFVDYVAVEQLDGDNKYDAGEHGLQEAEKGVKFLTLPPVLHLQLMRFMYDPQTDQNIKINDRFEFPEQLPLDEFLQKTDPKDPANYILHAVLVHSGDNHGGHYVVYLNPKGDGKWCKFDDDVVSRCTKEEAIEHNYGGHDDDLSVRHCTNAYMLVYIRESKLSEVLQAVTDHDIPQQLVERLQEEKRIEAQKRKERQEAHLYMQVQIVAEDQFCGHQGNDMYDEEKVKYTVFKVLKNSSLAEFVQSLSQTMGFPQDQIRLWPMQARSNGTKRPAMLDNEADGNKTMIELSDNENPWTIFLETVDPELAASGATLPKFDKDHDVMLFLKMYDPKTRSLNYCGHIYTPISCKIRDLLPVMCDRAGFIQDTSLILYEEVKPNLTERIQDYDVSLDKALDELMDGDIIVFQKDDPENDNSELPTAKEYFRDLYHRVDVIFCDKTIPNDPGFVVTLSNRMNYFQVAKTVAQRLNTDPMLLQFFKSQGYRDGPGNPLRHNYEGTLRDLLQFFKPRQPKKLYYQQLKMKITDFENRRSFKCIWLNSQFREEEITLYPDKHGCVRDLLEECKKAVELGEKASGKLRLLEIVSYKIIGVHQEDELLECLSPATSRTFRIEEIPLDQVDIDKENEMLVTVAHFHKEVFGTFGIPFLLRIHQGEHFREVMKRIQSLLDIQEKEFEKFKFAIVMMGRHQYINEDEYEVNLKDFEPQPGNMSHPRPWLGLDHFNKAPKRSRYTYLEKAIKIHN
Summary of the method: as §1

USP8 = biological target: T5, USP8 (UniProt P40818)
T5 sequence (whole entry): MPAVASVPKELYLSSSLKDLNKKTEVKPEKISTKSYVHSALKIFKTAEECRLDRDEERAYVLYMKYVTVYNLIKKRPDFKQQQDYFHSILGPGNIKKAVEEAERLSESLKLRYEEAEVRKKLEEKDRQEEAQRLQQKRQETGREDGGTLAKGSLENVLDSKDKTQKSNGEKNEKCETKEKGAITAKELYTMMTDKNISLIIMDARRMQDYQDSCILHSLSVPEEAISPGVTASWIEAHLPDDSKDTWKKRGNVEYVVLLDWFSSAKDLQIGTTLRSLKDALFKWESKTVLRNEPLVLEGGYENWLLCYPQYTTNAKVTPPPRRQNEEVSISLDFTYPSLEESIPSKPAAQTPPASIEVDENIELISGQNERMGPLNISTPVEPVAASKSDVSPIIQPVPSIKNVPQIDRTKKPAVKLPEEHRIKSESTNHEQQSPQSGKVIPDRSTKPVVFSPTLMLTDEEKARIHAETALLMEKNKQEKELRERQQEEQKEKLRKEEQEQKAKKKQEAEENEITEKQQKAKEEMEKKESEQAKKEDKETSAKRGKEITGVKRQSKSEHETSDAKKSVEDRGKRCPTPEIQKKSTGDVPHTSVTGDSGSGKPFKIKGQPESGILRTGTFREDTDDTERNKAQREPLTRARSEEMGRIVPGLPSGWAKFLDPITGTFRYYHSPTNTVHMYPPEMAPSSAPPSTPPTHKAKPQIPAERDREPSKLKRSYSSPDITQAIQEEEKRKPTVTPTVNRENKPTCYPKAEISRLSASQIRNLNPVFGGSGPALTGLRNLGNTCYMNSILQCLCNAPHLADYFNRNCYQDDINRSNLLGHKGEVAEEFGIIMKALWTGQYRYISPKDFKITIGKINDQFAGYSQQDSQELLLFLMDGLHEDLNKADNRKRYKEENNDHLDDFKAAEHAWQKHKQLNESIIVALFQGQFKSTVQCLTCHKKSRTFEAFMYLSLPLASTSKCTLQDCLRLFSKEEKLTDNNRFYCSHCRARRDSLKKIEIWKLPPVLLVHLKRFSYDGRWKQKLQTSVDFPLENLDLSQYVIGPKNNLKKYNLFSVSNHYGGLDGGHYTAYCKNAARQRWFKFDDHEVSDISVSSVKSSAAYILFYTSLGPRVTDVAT
Summary of the method: as §1

USP9X = USP9X (UniProt Q93008)
Summary of the method: as §1

UniProt O00487 = biological target: UniProt O00487
Chain of UniProt O00487 (O00487 whole entry): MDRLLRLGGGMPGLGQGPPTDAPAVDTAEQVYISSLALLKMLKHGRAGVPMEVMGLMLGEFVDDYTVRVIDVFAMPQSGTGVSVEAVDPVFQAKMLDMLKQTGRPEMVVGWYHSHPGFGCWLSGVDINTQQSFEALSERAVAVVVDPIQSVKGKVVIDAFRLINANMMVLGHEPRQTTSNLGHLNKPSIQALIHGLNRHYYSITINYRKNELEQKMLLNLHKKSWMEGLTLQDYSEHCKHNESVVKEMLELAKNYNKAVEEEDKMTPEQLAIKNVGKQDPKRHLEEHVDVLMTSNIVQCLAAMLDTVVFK
Summary of the method: as §1

Measured: log2 ratio of Biotin-Ahx-Ub-VS probe labelling

O=C(CCl)Nc1cccc(C(=O)N2CCSCC2)c1
inactive: USP42 0.397 | USP46 -0.00544 | USP47 0.175 | USP48 -0.0892 | USP5 -0.171 | USP54 -0.177 | USP7 -0.299 | USP8 -0.00928 | USP9X -0.091 | UniProt O00487 0.0356
